The values that follow come from PubChem BioAssay.

The subject of assay [1] is PRMT1 (protein arginine N-methyltransferase 1). The assay can be described thus: small molecules binding arginine methyltransferase PRMT1 – biochemical, small-molecule microarray, 635 nm fluorescence, primary screen (AID 1088).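 Note: binding of Prmt1 protein to compounds spotted on small-molecule microarray slides.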 As to conditions: higher = more signal.
A short description of assay [2]: growth effects on S. cerevisiae YJM789 – YJM789 clinical isolate, OD600, 24 h, basal, primary screen (AID 1089).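 Note: growth of clinical yeast isolate S. cerevisiae YJM 789 seeded 1000 cells per well; test concentration not given here.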 As to conditions: higher = more signal, called active from +8 up or from −8 down.
Assay [3] can be described thus: S. pombe growth modifiers, basal conditions – strain 972, OD600, 24 h, no modulator, primary screen (AID 1090).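 Note: basal condition with compound alone and no growth modifier present; test concentration not given here.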 The settings on record: S. pombe 972 growth, higher = more signal, called active from +8 up or from −8 down.
Assay [4] can be described thus: budding yeast growth modifiers under rapamycin – strain BY4716, OD600, 96 h, primary screen (AID 1091). Note: test concentration not given here. The settings on record: S. cerevisiae BY4716 + rapamycin, higher = more signal, called active from +8 up or from −8 down.
The target in assay [5] is Torsin-1A-interacting protein 2 (Homo sapiens) (UniProt Q8NFQ8). The assay can be described thus: small molecules binding lysate-expressed LULL1 – cell lysate, human LULL1 lysate, 635/667 nm fluorescence, primary screen (AID 1092).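 Note: probe is lysate of COS7 cells overexpressing human LULL1; score merges per-feature 667 nm fluorescence with signal-to-noise.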 As to conditions: small-molecule microarray, hLULL1 lysate binding, 635 nm fluorescence; higher = more signal.
A short description of assay [6]: optical density change of DRC41 E. coli – strain DRC41, OD650, 24 h, E. coli filamentation project, primary screen (AID 1093).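 Note: MC1000 strain lacking acrAB efflux and sulA so SOS filamentation is blocked; test concentration not given here.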 As to conditions: E. coli DRC41 growth, higher = more signal, called active from +8 up or from −8 down.
A short description of assay [7]: probe aLefty2 binding to arrayed compounds – biochemical, biotinylated probe, 635/667 nm fluorescence, primary screen (AID 1094).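 Note: score merges spot fluorescence near 667 nm with spot signal-to-noise ratio.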 The settings on record: small-molecule microarray, higher = more signal.
Assay [8] has as its system Noggin (protein binding on small-molecule microarray). In words: small molecules binding Noggin protein – biochemical, 635/667 nm fluorescence, primary screen (AID 1095).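 Note: score merges 667 nm feature fluorescence with signal to noise over triplicate slides.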 As to conditions: 635 nm fluorescence, higher = more signal.
For assay [9], the target named is Neurogenic locus notch homolog protein 3 (Homo sapiens) (UniProt Q9UM47). The assay can be described thus: small molecules binding NOTCH3 protein – biochemical, 635/667 nm fluorescence, primary screen (AID 1096). As to conditions: small-molecule microarray, 635 nm fluorescence, higher = more signal.
Assay [10] can be described thus: probe aEGFR binding to arrayed compounds – biochemical, biotinylated probe, 635/667 nm fluorescence, primary screen (AID 1097).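 Note: probe is a biotinylated anti-EGFR antibody binding compounds printed on slides; score combines fluorescence near 667 nm and signal to noise of each spot.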 As to conditions: small-molecule microarray, higher = more signal.
Assay [11] has as its system Plasmodium falciparum Sir2 (PF13_0152, Sir2A). In words: Plasmodium falciparum Sir2A binding compounds – biochemical, small-molecule microarray, 635 nm fluorescence, primary screen (AID 1098).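 Note: score merges spot fluorescence intensity with its signal-to-noise ratio.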 The settings on record: fluorescence 635 nm, higher = more signal.
A short description of assay [12]: probe aDKK1 binding to arrayed compounds – biochemical, biotinylated probe, 635/667 nm fluorescence, primary screen (AID 1099).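 Note: score merges 667nm spot fluorescence with signal to noise across triplicate slides; reference of the scale not given here.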 As to conditions: small-molecule microarray, higher = more signal.
Assay [13] in a line: probe aCHRDL2 binding to arrayed compounds – biochemical, biotinylated probe, 635/667 nm fluorescence, primary screen (AID 1100). As to conditions: small-molecule microarray, higher = more signal.
Assay [14] can be described thus: change in splice reporter luminescence, either direction, cell-based, HEK293, spliceosome inhibition project, primary screen (AID 1101).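 Note: HEK293 cells carrying a splicing-competent luciferase reporter gene; test concentration not given here.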 As to conditions: HEK293 splicing luciferase reporter, 24 h, higher = more signal, called active from +8 up or from −8 down.
The target of assay [15] is Fibroblast growth factor 10 (Homo sapiens) (UniProt O15520). In words: compounds binding fibroblast growth factor 10 – biochemical, small-molecule microarray, 635 nm fluorescence, primary screen (AID 1102). The settings on record: FGF10 binding, fluorescence 635 nm, higher = more signal.
The subject of assay [16] is glycogen synthase kinase-3 (GSK3A per assay name; protocol says GSK3B). The assay can be described thus: compounds binding glycogen synthase kinase-3 – biochemical, small-molecule microarray, 635 nm fluorescence, GSK3A, primary screen (AID 1103). Note: the record names both GSK3A and GSK3B. The settings on record: fluorescence 635 nm, higher = more signal.
The target in assay [17] is Epidermal growth factor receptor (Homo sapiens) (UniProt P00533). In words: compounds binding epidermal growth factor receptor – biochemical, small-molecule microarray, 635 nm fluorescence, primary screen (AID 1104).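 Note: score merges 667 nm emission intensity with spot signal to noise over triplicate slides.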 As to conditions: EGFR binding, higher = more signal.
In assay [18] the target is Follistatin-related protein 3 (Homo sapiens) (UniProt O95633). The assay can be described thus: compounds binding follistatin-related protein 3 – biochemical, small-molecule microarray, 635 nm fluorescence, primary screen (AID 1105).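 Note: score merges emission near 667 nm and signal to noise per printed spot across three slides.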 The settings on record: FSTL3 binding, higher = more signal.
Assay [19] has as its target Dickkopf-related protein 1 (Homo sapiens) (UniProt O94907). The assay can be described thus: small molecules binding DKK1 protein – biochemical, small-molecule microarray, 635 nm fluorescence scan, primary screen (AID 1106).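 Note: score merges emission near 667 nm with signal to noise over three replicate slides.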 The settings on record: higher = more signal.
Assay [20] has as its system Inhibin beta A chain (activin A). The assay can be described thus: small molecules binding activin A – biochemical, small-molecule microarray, 635 nm fluorescence scan, primary screen (AID 1107).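 Note: mouse activin A protein probed at 4.33 µg/mL on printed slides; score merges bound-protein fluorescence near 667 nm with spot signal-to-noise.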 The settings on record: INHBA, higher = more signal.

Calls of active or inactive are those of the source.

Epidermal growth factor receptor (Homo sapiens), sequence (P00533 whole entry, looked up): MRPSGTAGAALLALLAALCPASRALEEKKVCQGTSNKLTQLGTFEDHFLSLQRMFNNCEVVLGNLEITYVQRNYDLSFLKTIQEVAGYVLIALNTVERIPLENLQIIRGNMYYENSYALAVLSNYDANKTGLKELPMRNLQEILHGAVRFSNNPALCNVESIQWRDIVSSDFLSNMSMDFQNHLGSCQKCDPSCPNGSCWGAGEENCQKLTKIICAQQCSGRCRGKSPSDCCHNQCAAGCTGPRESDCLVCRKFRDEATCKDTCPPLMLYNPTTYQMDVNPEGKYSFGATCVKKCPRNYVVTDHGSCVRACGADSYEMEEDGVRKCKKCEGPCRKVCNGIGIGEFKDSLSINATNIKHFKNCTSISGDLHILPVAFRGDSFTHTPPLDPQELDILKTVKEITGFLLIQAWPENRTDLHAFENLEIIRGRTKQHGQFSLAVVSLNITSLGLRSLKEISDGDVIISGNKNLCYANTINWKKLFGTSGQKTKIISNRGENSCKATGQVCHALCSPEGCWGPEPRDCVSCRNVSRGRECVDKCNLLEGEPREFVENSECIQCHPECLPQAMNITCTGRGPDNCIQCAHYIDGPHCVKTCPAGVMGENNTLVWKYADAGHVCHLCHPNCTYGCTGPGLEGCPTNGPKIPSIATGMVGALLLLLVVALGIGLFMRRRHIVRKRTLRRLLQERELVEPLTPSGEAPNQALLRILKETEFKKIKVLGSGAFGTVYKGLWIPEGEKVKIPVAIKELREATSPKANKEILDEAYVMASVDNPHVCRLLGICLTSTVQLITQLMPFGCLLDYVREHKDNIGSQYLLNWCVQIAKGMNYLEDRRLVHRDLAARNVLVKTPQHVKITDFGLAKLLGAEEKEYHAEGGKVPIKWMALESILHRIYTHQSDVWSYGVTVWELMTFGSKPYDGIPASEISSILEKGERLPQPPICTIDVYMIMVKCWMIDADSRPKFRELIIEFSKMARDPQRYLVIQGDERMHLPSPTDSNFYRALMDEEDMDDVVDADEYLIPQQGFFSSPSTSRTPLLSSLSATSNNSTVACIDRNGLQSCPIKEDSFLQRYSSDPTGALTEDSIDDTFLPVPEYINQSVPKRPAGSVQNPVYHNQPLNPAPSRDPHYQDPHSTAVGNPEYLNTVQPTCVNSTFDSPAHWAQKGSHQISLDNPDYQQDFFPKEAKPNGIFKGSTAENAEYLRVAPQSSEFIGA
Torsin-1A-interacting protein 2 (Homo sapiens), sequence (Q8NFQ8 whole entry, looked up): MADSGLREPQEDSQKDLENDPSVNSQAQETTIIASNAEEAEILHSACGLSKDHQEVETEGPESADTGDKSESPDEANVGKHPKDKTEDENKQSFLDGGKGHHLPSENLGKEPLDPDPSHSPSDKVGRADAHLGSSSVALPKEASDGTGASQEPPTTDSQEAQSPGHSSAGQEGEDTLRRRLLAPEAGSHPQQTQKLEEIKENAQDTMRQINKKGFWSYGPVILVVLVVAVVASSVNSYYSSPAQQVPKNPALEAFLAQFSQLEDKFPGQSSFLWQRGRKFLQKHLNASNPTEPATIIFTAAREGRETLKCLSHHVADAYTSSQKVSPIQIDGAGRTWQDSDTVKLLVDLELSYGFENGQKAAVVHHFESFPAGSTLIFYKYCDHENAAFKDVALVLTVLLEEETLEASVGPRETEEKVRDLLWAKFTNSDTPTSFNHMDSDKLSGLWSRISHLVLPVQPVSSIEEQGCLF
Fibroblast growth factor 10 (Homo sapiens), sequence (O15520 whole entry, looked up): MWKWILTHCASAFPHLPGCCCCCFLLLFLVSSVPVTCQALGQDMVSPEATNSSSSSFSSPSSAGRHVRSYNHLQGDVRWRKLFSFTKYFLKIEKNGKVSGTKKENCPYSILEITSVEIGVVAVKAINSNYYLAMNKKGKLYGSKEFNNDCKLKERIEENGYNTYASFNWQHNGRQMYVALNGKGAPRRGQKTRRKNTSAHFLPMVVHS
Dickkopf-related protein 1 (Homo sapiens), sequence (O94907 whole entry, looked up): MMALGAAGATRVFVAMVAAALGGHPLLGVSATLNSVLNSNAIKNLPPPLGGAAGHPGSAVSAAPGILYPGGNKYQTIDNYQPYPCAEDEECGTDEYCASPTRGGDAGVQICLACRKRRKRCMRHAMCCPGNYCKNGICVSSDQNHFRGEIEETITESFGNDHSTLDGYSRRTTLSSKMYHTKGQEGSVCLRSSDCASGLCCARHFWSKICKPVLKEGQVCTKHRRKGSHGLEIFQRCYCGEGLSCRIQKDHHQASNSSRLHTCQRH
Neurogenic locus notch homolog protein 3 (Homo sapiens), sequence (Q9UM47 whole entry, looked up): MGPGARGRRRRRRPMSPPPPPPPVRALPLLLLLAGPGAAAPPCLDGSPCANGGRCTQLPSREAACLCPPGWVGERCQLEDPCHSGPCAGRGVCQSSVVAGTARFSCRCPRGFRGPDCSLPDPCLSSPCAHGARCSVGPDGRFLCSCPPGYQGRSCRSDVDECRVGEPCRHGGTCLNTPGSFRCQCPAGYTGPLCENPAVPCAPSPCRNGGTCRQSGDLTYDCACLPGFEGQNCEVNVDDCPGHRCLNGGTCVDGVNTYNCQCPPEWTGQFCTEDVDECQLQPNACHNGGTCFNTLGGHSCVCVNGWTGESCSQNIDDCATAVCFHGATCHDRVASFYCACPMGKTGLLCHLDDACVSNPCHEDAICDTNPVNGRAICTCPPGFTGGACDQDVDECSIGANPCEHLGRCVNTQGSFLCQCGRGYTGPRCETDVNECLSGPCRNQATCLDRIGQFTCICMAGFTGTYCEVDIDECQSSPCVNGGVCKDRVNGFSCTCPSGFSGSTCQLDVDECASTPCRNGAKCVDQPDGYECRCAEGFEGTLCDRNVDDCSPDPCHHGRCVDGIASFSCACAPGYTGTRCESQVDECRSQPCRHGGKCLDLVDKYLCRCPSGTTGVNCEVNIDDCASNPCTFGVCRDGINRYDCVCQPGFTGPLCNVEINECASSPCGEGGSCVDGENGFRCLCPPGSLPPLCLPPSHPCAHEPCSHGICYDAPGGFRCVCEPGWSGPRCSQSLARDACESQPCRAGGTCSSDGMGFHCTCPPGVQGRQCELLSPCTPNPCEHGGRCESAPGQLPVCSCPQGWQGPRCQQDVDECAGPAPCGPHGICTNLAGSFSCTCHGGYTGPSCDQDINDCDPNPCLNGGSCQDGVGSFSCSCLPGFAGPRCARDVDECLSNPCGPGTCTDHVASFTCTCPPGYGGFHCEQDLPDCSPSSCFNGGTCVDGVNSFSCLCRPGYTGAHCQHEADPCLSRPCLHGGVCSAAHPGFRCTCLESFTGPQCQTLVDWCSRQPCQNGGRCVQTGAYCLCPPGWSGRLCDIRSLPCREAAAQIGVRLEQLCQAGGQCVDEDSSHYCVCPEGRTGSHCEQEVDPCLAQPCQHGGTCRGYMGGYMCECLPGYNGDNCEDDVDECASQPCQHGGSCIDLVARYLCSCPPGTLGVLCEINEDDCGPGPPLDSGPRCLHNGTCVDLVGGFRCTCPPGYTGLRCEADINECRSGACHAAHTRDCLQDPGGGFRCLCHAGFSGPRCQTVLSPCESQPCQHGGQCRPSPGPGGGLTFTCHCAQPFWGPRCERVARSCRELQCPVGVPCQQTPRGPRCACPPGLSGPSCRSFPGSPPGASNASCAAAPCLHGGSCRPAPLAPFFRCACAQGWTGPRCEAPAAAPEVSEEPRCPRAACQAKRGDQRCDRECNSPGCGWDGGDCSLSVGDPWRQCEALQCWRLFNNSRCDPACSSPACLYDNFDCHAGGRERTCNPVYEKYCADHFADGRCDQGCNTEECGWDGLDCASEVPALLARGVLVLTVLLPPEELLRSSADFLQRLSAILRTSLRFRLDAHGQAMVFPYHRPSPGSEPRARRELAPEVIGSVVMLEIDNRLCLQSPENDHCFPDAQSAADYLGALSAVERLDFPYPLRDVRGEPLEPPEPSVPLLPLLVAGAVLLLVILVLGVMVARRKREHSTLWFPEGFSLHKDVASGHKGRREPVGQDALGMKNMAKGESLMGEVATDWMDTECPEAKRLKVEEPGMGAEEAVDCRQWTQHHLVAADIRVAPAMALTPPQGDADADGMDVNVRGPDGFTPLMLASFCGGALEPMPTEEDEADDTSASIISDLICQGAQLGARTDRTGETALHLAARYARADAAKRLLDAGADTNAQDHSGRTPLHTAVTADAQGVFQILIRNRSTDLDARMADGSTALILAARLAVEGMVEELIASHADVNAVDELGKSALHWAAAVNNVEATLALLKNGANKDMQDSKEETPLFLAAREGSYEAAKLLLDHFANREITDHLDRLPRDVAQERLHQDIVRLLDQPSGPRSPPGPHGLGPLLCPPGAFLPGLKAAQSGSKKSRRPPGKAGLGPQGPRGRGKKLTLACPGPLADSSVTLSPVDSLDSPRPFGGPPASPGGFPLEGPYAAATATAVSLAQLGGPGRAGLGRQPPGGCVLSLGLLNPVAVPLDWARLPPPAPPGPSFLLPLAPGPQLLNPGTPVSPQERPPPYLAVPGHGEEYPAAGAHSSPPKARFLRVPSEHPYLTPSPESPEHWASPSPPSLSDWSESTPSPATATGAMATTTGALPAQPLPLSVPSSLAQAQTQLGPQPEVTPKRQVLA
Follistatin-related protein 3 (Homo sapiens), sequence (O95633 whole entry, looked up): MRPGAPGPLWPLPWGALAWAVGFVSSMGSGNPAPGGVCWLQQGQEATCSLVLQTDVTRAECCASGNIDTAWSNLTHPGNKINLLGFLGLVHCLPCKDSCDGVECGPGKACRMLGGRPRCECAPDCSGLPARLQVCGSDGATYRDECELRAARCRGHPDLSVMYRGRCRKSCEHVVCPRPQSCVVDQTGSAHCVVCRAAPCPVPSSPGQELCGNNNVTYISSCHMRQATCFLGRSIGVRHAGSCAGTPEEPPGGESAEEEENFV

`O=C1C2=CC[C@H]3C(=O)N(Cc4ccccc4)C(=O)[C@H]3[C@H]2[C@H](O)[C@@H]2O[C@H]12`: the composite z-score in assay [1] is 0.0864; in assay [5] it was -1.23; in [7] it was -0.185; in assay [8] it was -0.0873; in assay [9], -0.95; in [10] it was -0.125. Also, the composite z-score was 1.47 in assay [11]; -0.211 in assay [12]; -0.417 in [13]; 0.0121 in [15]; -0.569 in [16]; 0.41 in assay [17]. In addition, the composite z-score in [18] is -0.1; in [19] it was 0.245; in [20], -0.0664. Also, the z-score in [2] was -0.733 (inactive); in assay [3], -2.12 (inactive); in assay [4], -0.213 (inactive); in assay [6] it was -0.559 (inactive); in assay [14], 6.91 (inactive).
`CCN1C(=O)[C@H]2[C@H]3[C@H](O)[C@H](O)CC(=NO[C@@H]4O[C@H](CO)[C@@H](O)[C@H](O)[C@H]4O)[C@H]3CC[C@H]2C1=O`: the composite z-score is -0.26 in [1]; -0.127 in assay [5]; -0.204 in assay [7]; 0.484 in [8]; 0.65 in [9]; -0.128 in assay [10]. The composite z-score in assay [11] was 0.0675; in [12], -0.219; in [13] it was -0.447; in assay [15] it was 0.456; in [16], 0.342; in assay [17] it was 0.933. The composite z-score in assay [18] came to 0.619; in [19], 0.611; in [20] it was 0.182. Moreover, the z-score in assay [2] is -0.862 (inactive); in [3], -0.238 (inactive); in assay [4] it was -0.14 (inactive); in assay [6], 0.12 (inactive); in assay [14], -0.0478 (inactive).
For the molecule `CC(CCC(=O)OC[C@H]1O[C@H](C#Cc2ccccc2)C=C[C@@H]1Oc1ccc(C)cc1)=NOC[C@@H](C)[C@H](OCc1ccccc1)C(C)C`, the composite z-score was -0.694 in [1]; -1.27 in assay [5]; -0.342 in [7]; 0.809 in [8]; -1.27 in assay [9]; -0.24 in assay [10]. Moreover, the composite z-score in assay [11] was -1.11; in assay [12], -0.247; in [13] it was -0.506; in [15] it was -0.434; in assay [16], -1.3; in [17], -1.05. Also, the composite z-score in assay [18] was -1.09; in [19], -0.613; in [20] it was 0.211. For the same molecule, the z-score in [2] is -0.78 (inactive); in assay [3], 0.484 (inactive); in assay [4], -0.468 (inactive); in assay [6], -0.346 (inactive); in assay [14] it was 0.371 (inactive).
`CC(C)[C@H](NC(=O)OC(C)(C)C)[C@@H](O)CC(=O)C(C)(C)C`: the composite z-score in assay [1] is -0.377; in assay [5], 0.0487; in assay [7], -0.215; in assay [8], 0.838; in assay [9], -0.0208; in assay [10] it was 0.0514. Moreover, the composite z-score in assay [11] is 0.447; in assay [12], -0.268; in assay [13], -0.428; in [15], 0.159; in [16] it was -0.191; in assay [17] it was 0.327. In addition, the composite z-score in assay [18] is 0.29; in assay [19], 0.513; in assay [20], -0.0828. In addition, the z-score is 0.24 (inactive) in assay [2]; 0.0646 (inactive) in [3]; 0.552 (inactive) in assay [4]; 0.782 (inactive) in assay [6]; -0.275 (inactive) in assay [14].
As for `CC=CC1=C(CO)[C@H](O)[C@H]2O[C@H]2[C@@H]1O`, the composite z-score in assay [1] was 0.028; in [5], 0.0048; in [7] it was -0.221; in [8] it was 0.59; in assay [9] it was 0.429; in assay [10] it was -0.128. In addition, the composite z-score was 0.134 in assay [11]; -0.416 in assay [12]; -1.13 in [13]; 0.733 in assay [15]; 0.403 in [16]; 0.148 in assay [17]. Further, the results for the composite z-score in assay [18], in assay [19] and in assay [20] were 0.608, 0.943 and 0.161, respectively. The z-score in assay [2] is 0.285 (inactive); in [3] it was 1.03 (inactive); in assay [4] it was -0.258 (inactive); in [6] it was 0.712 (inactive); in [14], 0.666 (inactive).
